# Sampled rows, rich in hits. Any-hit rate of the full collection: about 1.2%.
# RGS16-Gao = regulators of human RGS16-Galphao interaction | binding response (% of control), % at 10 µM | hit rate 0.38% among 220,000 | AID 1441 | O15492+P09471 | bead-based flow cytometry RGS16-Galphao binding, fluorescence; actives lie on both sides;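 further: Galphao activated by GDP with aluminum fluoride before binding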
# Target sequence (O15492 whole entry, looked up): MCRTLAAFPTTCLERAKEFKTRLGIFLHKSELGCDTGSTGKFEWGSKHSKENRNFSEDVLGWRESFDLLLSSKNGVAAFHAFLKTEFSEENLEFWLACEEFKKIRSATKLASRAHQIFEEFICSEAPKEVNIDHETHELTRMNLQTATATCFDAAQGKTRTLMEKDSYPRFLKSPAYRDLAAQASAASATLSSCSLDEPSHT
# Target sequence (P09471 whole entry, looked up): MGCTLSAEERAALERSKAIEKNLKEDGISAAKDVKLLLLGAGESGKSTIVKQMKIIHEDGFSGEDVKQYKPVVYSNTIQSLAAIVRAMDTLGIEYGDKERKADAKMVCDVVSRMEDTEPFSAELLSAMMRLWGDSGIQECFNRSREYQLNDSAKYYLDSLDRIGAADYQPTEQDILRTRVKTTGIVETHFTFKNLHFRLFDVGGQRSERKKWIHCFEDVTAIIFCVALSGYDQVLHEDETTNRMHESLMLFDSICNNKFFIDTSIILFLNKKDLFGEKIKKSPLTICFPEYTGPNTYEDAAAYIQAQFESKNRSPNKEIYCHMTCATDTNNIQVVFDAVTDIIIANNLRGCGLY
# RGS4-Gao reg = human RGS4-Galphao interaction regulation; P09471; Multiplexed bead flow cytometry, RGS4-Galphao binding; actives lie on both sides; binding response (% of control), % at 10 µM; hit rate 0.33% among 220,000; AID 1415; in the data active means binding response below about 49% or above about 150%; inactive means in between;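 further: fluorescent Galphao activated with aluminum fluoride binding bead-coupled RGS4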
# Target sequence (P09471 whole entry, looked up): as above
# RGS7-Gao reg = human RGS7-Galphao interaction regulation | binding response (% of control), % at 10 µM | hit rate 0.35% among 220,000 | P09471 | Multiplexed bead flow cytometry, RGS7-Galphao binding; actives lie on both sides | AID 1439; in the data active means binding response below about 49% or above about 150%; inconclusive means no clear call, values can overlap the other calls; inactive means in between;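 further: fluorescent Galphao held in activated GDP-AlF4 state binding bead-coupled RGS7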
# Avidin bead fluor = compound fluoresces at 488/530 nm on avidin beads. compound fluorescence 488/530 nm, flow cytometry; stronger effect = higher value. fluorescence (KMESF) at 10 µM. hit rate 0.38% among 220,000; in the data active means fluorescence above about 47
# GSH bead fluor = compound fluoresces at 488/530 nm on GSH beads. GSH beads flow cytometry, compound fluorescence 488/530 nm; stronger effect = higher value. fluorescence (KMESF) at 10 µM. hit rate 0.25% among 190,000; in the data active means fluorescence above about 89;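 further: glutathione beads carrying GST-tagged Bcl family fusion proteins plus one bare bead set; values are compound well signal with DMSO vehicle wells as background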
# RGS8-Gao reg = human RGS8-Galphao interaction regulation | P09471 | multiplexed bead flow cytometry, RGS8-Galphao binding; actives lie on both sides | response (percent of control binding), % at 10 µM | hit rate 0.34% among 220,000 | AID 1423; in the data active means response below about 60% or above about 140%; inactive means in between;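 further: Galphao activated as the GDP aluminium fluoride complex binding bead-coupled RGS8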
# RGS-Gao = regulators of human RGS4-Galphao interaction. multiplexed bead flow cytometry, RGS–Galpha-o binding. shares compounds with RGS16-Gao. hit rate 99% among 1,600. RGS4–Galpha-o binding response, % at 10 µM;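 further: fluorescently labeled Galpha-o bound to GDP with aluminium fluoride binding biotinylated RGS beads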
# Biotin-avidin = counter-screen: compounds disrupting biotin binding to avidin beads. shares compounds with RGS16-Gao. streptavidin beads, fluorescein-biotin binding, flow cytometry. inhibition, % at 10 µM. 1,700 tested, under 10 active;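 active means inhibition above 50%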;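 further: median green fluorescence of gated singlet beads compared with DMSO control wells; 0% = DMSO wells and 100% = complete loss of bead fluorescence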
# RGS8-Gao confirm = RGS8-Galphao interaction regulation, single point confirmation; hit rate 3% among 1,700; binding response (% of control), % at 10 µM; AID 1836; bead-based flow cytometry RGS8-Galphao binding, fluorescence; actives lie on both sides; shares compounds with RGS16-Gao; in the data active means binding response below about 72% or above about 130%; inactive means in between;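 further: Galphao activated as GDP AlF4 complex before binding bead RGS8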
# RGS7-Gao single = confirmation of regulators of human RGS7-Galphao interaction; shares compounds with RGS16-Gao; AID 1837; response (percent of control binding), % at 10 µM; bead-based flow cytometry RGS7-Galphao binding; actives lie on both sides; hit rate 7.8% among 1,700; in the data active means response below about 75% or above about 130%; inactive means in between;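 further: fluorescent Galphao activated with GDP and aluminum fluoride binding bead-coupled RGS7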
# RGS16-Gao conf = confirmation of regulators of human RGS16-Galphao interaction | response (% of control binding), % at 10 µM | hit rate 4% among 1,700 | bead-based flow cytometry, RGS16-Galphao binding; actives lie on both sides | shares compounds with RGS16-Gao | AID 1838; in the data active means response below about 74% or above about 130%; inactive means in between;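 further: Galphao activated as the GDP aluminium fluoride complex binding bead-coupled RGS16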
# RGS4-Gao single = confirmation of regulators of human RGS4-Galphao interaction | shares compounds with RGS16-Gao | RGS4-Galphao binding, multiplexed bead flow cytometry; actives lie on both sides | binding response (% of control), % at 10 µM | hit rate 4% among 1,700 | AID 1840; in the data active means binding response below about 74% or above about 130%; inactive means in between
# RGS19-Gao single = RGS19-Galphao interaction regulation, single point confirmation. shares compounds with RGS16-Gao. bead-based flow cytometry RGS19-Galphao binding; actives lie on both sides. response (percent of control binding), % at 10 µM. hit rate 5% among 1,700. AID 1841; in the data active means response below about 50% or above about 160%; inactive means in between;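 further: 100% = no compound control and 0% = blank background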
# Starred values were filed as active, the others as inactive; i = inactive; ? = inconclusive; . = no result given; [ ] = dose if it differs, or a comment. Unless noted, how the calls were made is not given here.
SMILES,RGS16-Gao,RGS4-Gao reg,RGS7-Gao reg,Avidin bead fluor,GSH bead fluor,RGS8-Gao reg,RGS-Gao,Biotin-avidin,RGS8-Gao confirm,RGS7-Gao single,RGS16-Gao conf,RGS4-Gao single,RGS19-Gao single
CC1CC(N(C(=O)c2ccccc2Cl)c2ccccc2)c2ccccc2N1 (stereo unspecified),98.0,95.7,101.1,14,24,100.1,.,.,.,.,.,.,.
Cc1cc(NC(=O)CSc2nnc3c4c(C)c(C)sc4ncn23)no1,102.5,113.9,187.6*[activator],111*,29,99.9,113.9*,0.2,104.6,103.0,104.1,102.2,95.4
CCOc1ccc(C(=O)Nc2ccccc2N2CCCC2)cc1,115.3,116.4,117.4,6,27,113.5,.,.,.,.,.,.,.
CC1(C)CC(=O)C2=C(C1)N(c1ccc(F)cc1)C(N)=C(C#N)C2c1cccs1 (stereo unspecified),106.2,107.3,106.6,4,19,106.0,.,.,.,.,.,.,.
COc1ccc(Cl)cc1S(=O)(=O)N1CCCC1,.,.,.,.,44,.,.,0.5,102.1,103.4,106.2,103.0,109.9
O=C(NCc1ccc2c(c1)OCO2)c1cccc([N+](=O)[O-])c1,.,.,.,.,19,.,.,2.2,101.0,99.6,102.7,101.2,96.2
CCCN(CC1CC1)C(=O)CSc1ncnc2sccc12,97.6,100.8,?,9,14,97.0,.,.,.,.,.,.,.
C=CCN=C(NC#N)SCC(=O)NC(C)(C)C,i,-27.7*,45.5*,5,13,61.1,.,0.9,101.8,100.0,105.9,98.2,104.7
O=C(Cn1nnc2ccccc21)N1CCCCC1,127.7,104.6,106.4,12,13,107.7,.,.,.,.,.,.,.
CCn1c(SCC(=O)Nc2nc3ccc(C)cc3s2)nc2c(c1=O)SC(C)C2 (stereo unspecified),109.4,111.9,157.6*[activator],117*,24,101.3,111.9*,.,.,.,.,.,.
COc1ccc(CCN2C(=O)C3C4CC(C5C(C(=O)O)=NOC45)C3C2=O)cc1OC (stereo unspecified),111.0,107.4,104.8,6,61,102.3,.,.,.,.,.,.,.
Cc1ccc(C2(C)NC(=O)N(CC(=O)NCCC3=CCCCC3)C2=O)cc1 (stereo unspecified),101.4,99.8,100.2,9,24,101.8,.,.,.,.,.,.,.
Cc1ccc(C)c(C(=O)COC(=O)c2cc(Cl)nc3ccccc23)c1,90.8,96.2,95.3,1,5,95.8,.,.,.,.,.,.,.
Cc1ccc(C(=O)C2Oc3ccccc3C3CC(c4ccc(C)cc4)=NN23)cc1 (stereo unspecified),14.2,79.4,82.6,2,7,57.0*,79.4*,-0.9,100.9,97.4,98.5,99.7,92.3
Cc1nn(-c2cc(N3CCOCC3)ccc2[N+](=O)[O-])c(=O)c2ccccc12,100.8,110.1,161.4*[activator],67*,17,99.8,110.1*,-1.9,105.7,93.3,106.3,102.3,105.2
CC(=O)Nc1ccc(S(=O)(=O)NNC(=O)c2ccc(S(=O)(=O)N3CCCCC3)cc2)cc1,20.0*,97.9,99.3,8,22,87.8,97.9*,0.2,93.0,91.9,90.0,91.5,82.1
COc1ccc(C)cc1NC(=O)C(Sc1nnc(Nc2cc(C)ccc2OC)s1)c1ccccc1 (stereo unspecified),-13.1*,10.6*,7.2*,-3,8,3.4*,.,-2.2,105.5,109.5,106.6,103.7,97.6
C=CCOc1ccc(CNCCc2ccc(S(N)(=O)=O)cc2)cc1,95.5,97.9,98.7,3,9,100.8,.,.,.,.,.,.,.
CNC(=O)c1ccccc1Sc1ccccc1CO,97.5,93.8,?,7,.,80.9,.,0.0,109.6,106.1,111.5,105.8,106.3
O=C(CN1C(=O)COc2ccccc21)N(CCCN1CCOCC1)CC1CC=CCC1 (stereo unspecified),.,.,.,.,45,.,.,-2.6,103.1,99.6,103.5,100.7,88.4
CC(C)N(CC(N)=O)C(=O)c1sc2cc(F)ccc2c1Cl,90.8,96.5,91.7,18,9,94.9,.,.,.,.,.,.,.
O=C(Nc1ccc(N2CCOCC2)cc1)C1CC(=O)N(c2ccc(F)cc2)C1 (stereo unspecified),112.8,110.1,107.8,9,10,105.1,.,.,.,.,.,.,.
CCOC(=O)C1=C(C)OC(N)=C(C(=O)OCC)C1c1cccnc1 (stereo unspecified),66.5,66.7,61.7,25,15,74.4,.,.,.,.,.,.,.
Cc1nnc(N(Cc2ccco2)C(=O)c2cccc(C#N)c2)s1,104.4,100.9,100.3,21,32,103.1,.,.,.,.,.,.,.
CC1CCCC(C)N1c1nnc(N)s1 (stereo unspecified),20.1*,52.8,54.9,2,12,56.9*,52.8*,-0.5,101.9,102.1,103.2,103.8,103.9
SMILES,RGS16-Gao,RGS4-Gao reg,RGS7-Gao reg,Avidin bead fluor,GSH bead fluor,RGS8-Gao reg,RGS-Gao,Biotin-avidin,RGS8-Gao confirm,RGS7-Gao single,RGS16-Gao conf,RGS4-Gao single,RGS19-Gao single
CC[n+]1c(/C=C/C=C/N(C(C)=O)c2ccccc2)sc2ccccc21,149.9,14.0*,148.6,.,25,98.0,.,-3.3,117.1,243.5*[activator],153.4*[activator],162.8*[activator],278.4*[activator]
Cc1cc(C)c2oc(C(=O)Nc3ccc(S(=O)(=O)N4CCCC(C)C4)cc3)cc(=O)c2c1 (stereo unspecified),146.0,152.5*[activator],168.4*[activator],93*,17,102.7,.,-2.0,103.9,97.5,102.3,103.3,106.5
O=C(COC(=O)c1ccc2c(c1)OCO2)NCc1ccc2c(c1)OCO2,125.8,124.0,112.5,7,14,103.2,.,.,.,.,.,.,.
O=C(O)c1cc(C(F)(F)F)nc2c(C(F)(F)F)cccc12,122.6,142.6,174.3*[activator],6,20,103.4,142.6*,.,.,.,.,.,.
COC(=O)CCCNC(=O)c1ccccn1,112.8,119.7,231.1*[activator],229*,7,92.9,119.7*,4.4,93.6,86.0,90.1,88.4,126.5
O=c1cc(CSc2nnc(COc3ccccc3)n2-c2ccccc2)c2ccccc2[nH]1,27.6,-75.7*,-15.3*,-2,14,103.7,.,-2.2,100.1,90.7,98.6,95.6,90.6
